From ChEMBL document CHEMBL4513216, “Probing the Open Global Health Chemical Diversity Library for Multistage-Active Starting Points for Next-Generation Antimalarials” (ACS Infect Dis, 2020) come the findings set out here.

Among all 68,000 compounds or so, about 2,700 (4%) showed an effect of 50% or more. This excerpt belongs to a sample that is enriched for strong results.

The test system of this assay is Plasmodium berghei. The experiment in a line: Screen against P. berghei liver stage (PbLuc), transformed with Luciferase, at 2uM. The assay is classed as functional, HepG2. Particulars: tested at 2 uM.
`CC(O)CNc1ccc(C#N)cc1C(F)(F)F` (centres undefined): the INHIBITION came out at 25.48%. To `FC(F)(F)c1nc(NC2CCCC2)c2ccccc2n1` belongs 15.52%. To `CCCc1nccn1-c1ccc(C(C)O)cc1` (centres undefined) belongs 10.23%; to `O=C(c1ccc[nH]1)N1CCc2ccc(S(=O)(=O)N3CCOCC3)cc2C1`, -19.95%.

`O=C(C1CC(=O)N(c2ccccc2Br)C1)N1CCCCCC1` (centres undefined): the INHIBITION was 57.51%.

As for `Cc1cc(C)cc(OCC(=O)N2CCC2)c1`, the INHIBITION came out at 16.8%. To `CCOC(C)c1noc(CN(C)C(=O)c2ccncc2)n1` (centres undefined) belongs 20.14%; to `CC(C)c1cc(N[C@H](C(N)=O)C(C)C)n2nccc2n1`, -48.3%; to `Cn1cnnc1S(=O)(=O)C1CCN(C(=O)c2cccs2)CC1`, 25.55%. For the compound `N#Cc1ccc(C(=O)N2CC(c3nc(-c4ncccn4)no3)C2)cc1`, the INHIBITION is listed as 11.43%.

With `O=C(O)[C@@H]1CN(Cc2c[nH]c(CC3CCCC3)n2)C[C@H]1c1ccccn1`, the INHIBITION was 50.86%. For the compound `CN(C)C(=O)CN1CCn2cc(Cn3cccn3)nc2C1`, the INHIBITION worked out at 14.47%. To `O=C1NCCN(Cc2ccccc2)C1CC(=O)N1CCc2n[nH]cc2C1` (centres undefined) belongs 50.32%.

Consider `Clc1cnc(NCc2ccccc2N2CCOCC2)nc1`, for which the INHIBITION turned out to be -2.35%. Next, `CC(C)c1noc(CN2CCOCC2C)n1` (centres undefined): 27.86%. `COc1cccn(CC(=O)N(C)Cc2ccoc2)c1=O`: the INHIBITION is given as -33.11%. Take `CC(C)NC(=O)CC1[C@H]2CN(C(=O)Cc3ccccn3)C[C@@H]12` (some centres undefined): the INHIBITION is reported as 33.39%.

As for `C/C(NC(=O)c1ccccn1)=C1\C(=O)C[C@@H]2[C@H]1C2(C)C`, the INHIBITION turned out to be 52.74%. To `CCCNC(=O)[C@@H]1CCCN1[C@@H](C(=O)NC)C1CC1` belongs 40.28%; to `CN(C)Cc1cnc2n1CCN(C(=O)Cc1ccsc1)CC2`, 37.51%.

As to `CCc1nccn1C1CCCN(C(=O)c2ccc3c(c2)nnn3C)C1` (centres undefined), the INHIBITION is given as 58.05%. Consider `O=C(CCNc1ncccn1)N1CCN(c2nccs2)CC1`, for which the INHIBITION is 9.41%.

On to `COc1ccc(CC(=O)N2CCCN(c3ccc(C#N)cc3)CC2)cc1`, for which the INHIBITION is listed as -28.34%.

Consider `COCCN1C[C@H]2[C@@H](C1)N(C(=O)COc1ccccc1)CC[C@H]2OC`, for which the INHIBITION is -75.33%. Regarding `CCOC(=O)CCNC(=O)c1cc(Cl)cc2cccnc12`, the INHIBITION is listed as -14.21%. To `CC(C)N1CCC(CNCc2c[nH]nc2C(C)(C)C)C1` (centres undefined) belongs 66.97%; to `COc1ccc(C)cc1CN(CC(N)=O)C(C)C`, 11.51%.

Turning to `CCOc1ccccc1CNC(=O)N(CC)C(C)c1cccnc1` (centres undefined), the INHIBITION was 21.97%. On to `CCN(CC1CCCO1)C(=O)Nc1cc(C(N)=O)ccc1OC` (centres undefined), for which the INHIBITION was determined as 84.53%.

Turning to `O=S(=O)(c1ccccc1)N1CCC2(CCCN2Cc2cccc(Cl)c2)C1` (centres undefined), the INHIBITION was determined as 35.26%. For `COCCOc1cccc(CNCc2ccc(-n3cncn3)nc2)c1`, the INHIBITION is on record as 5.47%. Next, `COCC(=O)N1CCCC2(CCN(c3ccsc3)C2=O)C1` (centres undefined): -68.7%; `CCCc1cc(C(=O)N2CCC3(CC2)CN(CCN(C)C)C(=O)O3)no1`: 28.73%; `CCCS(=O)(=O)N1CCCN(CCCOC)CC1`: -14.94%.

As for `Cn1c(CCNc2nccnc2C#N)nc2ccc(F)cc21`, the INHIBITION is on record as 8.03%. To `COCCN1CCC(CNC(=O)C2(c3ccc(Br)cc3)CCCC2)C1` (centres undefined) belongs 66.2%; to `CN(Cc1nc2ccccc2[nH]1)C(=O)CN(C)c1ccccc1`, -20.08%.

Regarding `CCCc1nc(CNc2cccc(C(=O)N3CCCC(O)C3)c2)no1` (centres undefined), the INHIBITION is given as 24.55%.

For `CSCC[C@@H](CO)n1ccnc1-c1nccn1C`, the INHIBITION came out at 17.37%. On to `O=C(c1ccno1)N1CCOC[C@H](Oc2ccc(C(F)(F)F)cc2)C1`, for which the INHIBITION was 28.05%.

With `Cc1cc(CN2CCN(C(=O)CCCc3nc(C(C)C)no3)CC2)on1`, the INHIBITION turned out to be 26.06%. Next, `FC(F)(F)C1CCc2nnc(CNCc3cccs3)n2C1` (centres undefined): 58.98%; `Cc1noc(C)c1CN1C(=O)[C@@H]2CC[C@H]1CN(Cc1cccnc1N)C2`: 31.38%. Regarding `COc1c(C2CCCN2C(=O)CCNc2ncccn2)c(C)nn1C` (centres undefined), the INHIBITION is reported as 6.89%. To `NC(=O)C1CN(C(=O)NCC2(c3ccc(F)cc3)CCC2)CCO1` (centres undefined) belongs -14.79%. In the case of `Cc1nc(C(C)C)sc1C(=O)N1CCN(C2CCSCC2)CC1`, the INHIBITION was 18.77%. Take `c1csc(-c2noc(C3CN(Cc4ccc5c(c4)CCO5)C3)n2)c1`: the INHIBITION stood at 35.6%. As to `COc1ccc(CNc2cnn(CC(F)F)c2)cc1`, the INHIBITION is -15.93%. Regarding `COc1cccc(CC2(C(=O)O)CCN(c3ccc(Cl)cn3)CC2)c1`, the INHIBITION is 7.67%. To `Cc1nc(N(C)C)nc2c1COCC21CCN(CC2CC2)C1` (centres undefined) belongs -54.51%; to `CCCS(=O)(=O)NC(=O)c1ccc(CC)o1`, 10.48%; to `C/C(NC(=O)c1cccs1)=C1\C(=O)C[C@@H]2[C@H]1C2(C)C`, 21.57%.

For the compound `Cc1nc2n(n1)CC(NCC(=O)NCC1(c3ccccc3)CC1)CC2` (centres undefined), the INHIBITION amounted to 58.69%. Next, `Cc1cc(-c2cnc(C(C)C)nc2CN(C)C(=O)c2ccccn2)on1`: 56.57%.
